Source: PubChem BioAssay (NCI)
This is part of a sample that, as a whole, favours compounds with a hit. Of some 83,000 tested, about 20% had one in any assay.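 Plates (96-well) were seeded with cells, treated with compound at one concentration, and incubated for 48 hours before percent growth was determined.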 Unmarked numbers belong to inactive results. Calls of active or inactive are those of the source. The calls were made as follows: active = growth percent below 10; inactive = the rest.

system: SF-268 CNS; test: NCI-60 one-dose screen, 48 h (100 = growth as untreated, 0 = no growth, -100 = all killed); conditions: 10 µM unless noted

SMILES | growth
N#C/C(=C1C=C/C(=N/O)C(Cl)=C/1)c1ccc(Cl)cc1 | 54.5%
c1coc(CNc2ccnc(Nc3ccc(OCCN4CCCCC4)cc3)n2)c1 | 90.4%
C=C1CCC2C(C)(CO)C(O)CCC2(C)C1C/C=C1/C(=O)OCC1O/C=C/c1ccccc1 (configuration not stated) | 96.7%
C=C(C)[C@@H]1CC[C@]2(C(=O)N3CCNCC3)CC[C@]3(C)[C@H](CC[C@@H]4[C@@]5(C)C/C(=C/c6ccncc6)C(=O)C(C)(C)[C@@H]5CC[C@]43C)[C@@H]12 | 103%
CCOC(=O)C1C(=O)C=C(c2ccc(OC)cc2)CC1c1sc(N(C)Cc2ccccc2)nc1Cl (configuration not stated) | 74.4%
COc1cc(/C=C/C(=O)/C=C/c2cc(OC)c3c(c2)OCO3)cc2c1OCO2 | 88.7%
C[n+]1c(/C=C/c2c(O)ccc3ccccc23)ccc2ccccc21 | 61.2%
CCN(CC)CCC(CNc1c2ccc(Cl)cc2nc2ccc(OC)cc12)c1ccccc1 (configuration not stated) | 8.46% (active)
C=C1CC2(OC1=O)C(=O)N(CCCN1C(=O)C3(CC(=C)C(=O)O3)c3ccccc31)c1ccccc12 (configuration not stated) | 70.6%
CN(CCCCCl)P(=O)(OCc1ccc([N+](=O)[O-])o1)C(F)(F)C[C@H](NC(=O)CNC(=O)c1ccc(N=[N+]=[N-])cc1)C(=O)NCCc1ccc(O)cc1 (some centres not stated) | 98.1%
COc1ccc(C(=O)N2NC(=O)/C(=C/c3ccc(Br)cc3)N=C2c2ccccc2)cc1 | 89.8%
N#Cc1c(-c2ccccc2)cc(-c2ccccc2)n(CC(=O)NO)c1=O | 52.5%
